# About 890 (0.31%) of roughly 290,000 compounds were called active. This is one part of a sample in which actives are shown more often than they occur. Cut-off read from the data, not from the text of the source: active = inhibition mostly above about 52% (no sharp cut-off); inactive = mostly below about 76%.
# Test: cell-free HIV fusion peptide-binding blockers – biochemical, uHTS, fluorescence dequenching, primary screen (AID 1986)
# Conditions: 30 min, stronger effect = higher value
# [1] = measured here: repeat confirmation average inhibition, at 18.6 µM
SMILES,inhibition (at 20 µM),inhibition [1] [%]
CC(=O)Nc1ccc(NS(=O)(=O)c2cc([N+](=O)[O-])ccc2C)cc1,0.5% (inactive),–
O=C(O)COc1ccccc1C(Nc1ccccn1)c1cc(Cl)c2cccnc2c1O (stereo unspecified),56.9% (active),–
CNc1ccc(Br)cc(C(=O)/C=C/c2ccc(Cl)cc2Cl)c1=O,61.5% (active),–
CCC(C)NC(=O)CN1C(=O)NC2NC(=O)NC21 (stereo unspecified),0.8% (inactive),–
COc1cc(/C=C2/C(=O)NN(c3ccc(Cl)c(Cl)c3)C2=O)cc([N+](=O)[O-])c1O,50.8% (active),–
CC(=O)N1C(=O)/C(=C2\SC(=S)N(NS(=O)(=O)c3ccc(C)cc3)C2=O)c2ccccc21,55.6% (inactive),-0.3
Cn1c(=O)c2cc(S(=O)(=O)NCCC(=O)NC3CCCCCC3)ccc2n(C)c1=O,-0.8% (inactive),–
Cc1[nH]n(-c2ccccc2)c(=O)c1/C=C1/C=c2ccccc2=N1,-2.5% (inactive),–
COc1nc2ccccc2nc1OC,0.6% (inactive),–
CCCCNC(=O)Oc1c(Br)cc2sc(=O)oc2c1Br,54.3% (active),–
CCc1ccc(/C=C/c2c[nH]c3ccccc23)[n+](CC)c1,2.5% (inactive),–
CC1=NN(C(=O)c2ccccc2C)C(O)(c2ccc(Cl)cc2)C1 (stereo unspecified),-2.2% (inactive),–
CCOc1ccccc1-c1c2cc(O)c(=O)cc-2oc2cc(O)c(O)cc12,118% (active),–
N#C/C(=C/c1ccc(-c2cc(C(=O)O)cc(C(=O)O)c2)o1)c1nc2ccccc2s1,92.9% (active),–
Cc1ccccc1N=Nc1ccc(O)c2ncccc12,-1.3% (inactive),–
O=C(O)CCCN1C(=O)/C(=C\c2ccco2)SC1=S,53% (inactive),3.5
O=C(NN1C(=O)/C(=C/C=C/c2ccco2)SC1=S)c1ccccc1O,65.1% (inactive),46.4
CN=C(Nc1ccc(C(=O)OC)s1)c1ccc(Cl)cc1,0.5% (inactive),–
Oc1[nH]c2ccc(Br)cc2c1N=Nc1ccc(F)cc1,164% (inactive),–
Cn1nc(C(F)(F)F)cc1-c1ccc(S(N)(=O)=O)s1,2.8% (inactive),–
COc1cccc(-n2c(C)cc(/C=C3/C(=N)N4C(=NC3=O)SN=C4S(C)(=O)=O)c2C)c1,148% (inactive),–
O=C(O)C(c1ccccc1)N1C(=O)/C(=C\c2ccc(-c3cccc(Cl)c3)o2)SC1=S (stereo unspecified),91.2% (active),120
O=C(O)CCN1C(=O)/C(=C/c2cn(-c3ccccc3)nc2-c2cccs2)SC1=S,90% (active),142

SMILES,inhibition (at 20 µM),inhibition [1] [%]
O=C(O)c1ccccc1-c1ccc(/C=c2\sc3nc4cc(Br)cnc4n3c2=O)o1,56.9% (inactive),28.9
Cc1cc(C(=O)Nc2cccnc2)cs1,0.7% (inactive),–
Cc1ccc(CCNC(=O)c2nnc(CS(=O)(=O)c3ccccc3)o2)cc1,-0.3% (inactive),–
CCOc1ccc(Br)cc1S(=O)(=O)N1CCC(C(N)=O)CC1,-0.7% (inactive),–
COC(=O)Cn1c2ccc(OC)cc2c2nc3ccccc3nc21,9.1% (inactive),–
O=C(Nc1nc(-c2ccco2)c(-c2ccco2)s1)C1CCC1,63.8% (active),–
O=C1/C(=C\c2ccco2)SC(=S)N1c1ccccc1,41.6% (inactive),–
CCN(CC)c1ccc(/C=C(/C#N)C(=O)NC(C)C)o1,113% (active),–
Cc1[nH]n(-c2ncc(-c3ccccc3)s2)c(=O)c1C(c1ccc(Br)cc1)C(C#N)C#N (stereo unspecified),57.3% (inactive),40.9
CC(CCC(=O)O)C1CC[C@H]2C3CCC4CC(=O)CCC4(C)[C@H]3CC(=O)C12C (stereo partly specified),-1.2% (inactive),–
COc1cc2ccccc2cc1C(=O)NC(=S)Nc1cc(C(=O)O)ccc1C,51.6% (inactive),-1.6
CCOc1ccc(-n2cnnn2)cc1S(=O)(=O)NC1CC1,0.2% (inactive),–
O=C(O)c1cc(N2CCOCC2)nc2ccccc12,0.2% (inactive),–
CN1CC2([N+](=O)[O-])CC=C(OCCO)C([N+](=O)[O-])(C1)C2 (stereo unspecified),0.4% (inactive),–
O=C(OCCN1C(=O)c2cccc3c(N4CCOCC4)ccc(c23)C1=O)c1cccc(Cl)c1,151% (inactive),–
COc1ccc(CCC(=O)Nc2ccccc2C(F)(F)F)cc1,0% (inactive),–
O=c1/c(=C\c2cccnc2)sc2nc3ccccc3n12,-0.5% (inactive),–
O=C(Nc1cc(S(=O)(=O)N2CCOCC2)ccc1N1CCOCC1)c1cccc(S(=O)(=O)N2CCCCC2)c1,0.7% (inactive),–
COc1ccc(OC)c(-c2oc3ccccc3c(=O)c2O)c1,-0.8% (inactive),–
O=C(O)CN1C(=O)/C(=C\c2ccccc2OCc2ccc(F)cc2)SC1=S,60.3% (inactive),36.9
N/C(=N\NC(=O)c1ccccc1Cl)c1cc2ccccc2oc1=O,0.3% (inactive),–
CCCN(C(=O)CN1C(=O)NC2(CCCCCC2)C1=O)C1CCS(=O)(=O)C1 (stereo unspecified),0.3% (inactive),–
COc1ccc(CNc2cc(C)nc3ccc(OC)cc23)cc1,-0.2% (inactive),–

SMILES,inhibition (at 20 µM),inhibition [1] [%]
COc1ccc(N=C2NC(=O)/C(=C\c3ccco3)S2)cc1,42% (inactive),–
COc1ccccc1N1C(=O)C2C(C(=O)c3ccccc3)=NN(c3ccccc3OC)C2C1=O (stereo unspecified),59.5% (inactive),13.2
CCCC(C(=O)Nc1ccc2c(C)cc(=O)oc2c1)c1ccccc1 (stereo unspecified),0.5% (inactive),–
CN(C)c1cccc2c(/C=N/O)ccc(N(C)C)c12,-1.6% (inactive),–
C#CCSc1nc(-c2ccccc2)cc(C(F)(F)F)c1C#N,-0.2% (inactive),–
CCOc1ccc(/C=C2/SC(=S)N(C(C(=O)O)c3ccccc3)C2=O)cc1OCC (stereo unspecified),56.2% (active),–
Cc1ccc(Oc2cc([N+](=O)[O-])cc3c2C(=O)Nc2ccccc2O3)cc1,40.9% (inactive),–
CC1(C)Cc2c(sc(NC(=S)NC(=O)c3ccccc3)c2C(=O)O)CO1,2.8% (inactive),–
O=C1C(c2cc(=O)c3ccccc3[nH]2)=C(O)c2ccccc21,-2.1% (inactive),–
Cn1nc(C(F)(F)F)cc1-c1ccc(/C=C(\C#N)C(=O)c2cccc(C(F)(F)F)c2)s1,55.2% (active),–
O=C(N/N=C/c1cccc([N+](=O)[O-])c1O)C(O)(c1ccccc1)c1ccccc1,11% (inactive),–
Cc1ccc(S(=O)(=O)NC(=O)c2ccc(-c3ccc(-c4ccccc4)cc3)o2)c(C)c1,52.6% (active),–
O=C(N/N=C/c1cccc([N+](=O)[O-])c1)c1ccc2nc[nH]c2c1,-2.3% (inactive),–
COc1ccc2c(c1)CC/C(=C/c1ccco1)C2=O,44.1% (inactive),–
COc1ccc(CNC(=O)/C=C/c2ccc(S(=O)(=O)NCc3ccco3)cc2)cc1OC,0.9% (inactive),–
COc1ccc(C)cc1NC(=O)c1ccccc1NS(=O)(=O)c1ccc(Cl)s1,60.5% (active),–
CN(C(=O)c1ccc(S(=O)(=O)N(C)C)cc1)c1ccc2ccccc2c1,-2% (inactive),–
C[n+]1ccc(/C=C/c2ccccc2O)c2ccccc21,1.2% (inactive),–
Cc1cccc(CN2CCN(c3nc4nonc4nc3NC3CC3)CC2)c1,6.4% (inactive),–
COc1ccc2nc(C)cc(NCc3ccc(F)cc3)c2c1,65.2% (active),53
COc1cc(/C=C2\C(=O)NN(c3ccc(C)cc3)C2=O)cc([N+](=O)[O-])c1O,38% (inactive),–
O=C(NC(=S)Nc1ccc(CN2CCCCC2)cc1)c1ccco1,0.8% (inactive),–
O=C(CCl)Nc1ccc(N=Nc2ccccc2)cc1,-2.8% (inactive),–

SMILES,inhibition (at 20 µM),inhibition [1] [%]
Cc1ccc(N/N=C/c2ccc3c(c2)OCCO3)cc1Cl,2.7% (inactive),–
COc1ccc(S(=O)(=O)/N=C2/NC(=O)/C(=C\c3ccco3)S2)cc1,60.8% (active),–
CCN1C(=O)/C(=C/N2CCc3ccccc3C2)SC1=S,0.4% (inactive),–
O=c1c(/C=N/O)c(Nc2ccccc2)nc2ccccn12,-2.7% (inactive),–
CC(C)CC(C(=O)O)N1C(=O)C2C3c4ccccc4C(c4ccccc43)[C@@H]2C1=O (stereo partly specified),-0.8% (inactive),–
CCCCN1C(=O)/C(=C/C=C2\Oc3ccccc3N2CC)SC1=S,149% (inactive),–
O=C(CSc1n[nH]c(=O)[nH]c1=O)NC1CCCCC1,-0.2% (inactive),–
CCS(=O)(=O)C1=NN2C(=N)/C(=C\c3ccc(OC(=O)c4ccco4)c(Br)c3)C(=O)N=C2S1,52.4% (active),–
COC(=O)Cn1c(C)c(/C=C/c2cc[n+](C)cc2)c2ccccc21,46.3% (inactive),–
CCC1(CC)Cc2ccccc2C(=C(C#N)C#N)N1,0.7% (inactive),–
COC(=O)C1=C(C)N(C)C(=O)NC1c1c(OC)ccc2ccccc12 (stereo unspecified),-0.6% (inactive),–
CN(C)S(=O)(=O)c1cccc(C(=O)OCC(=O)NCc2ccc3c(c2)OCO3)c1,0.4% (inactive),–
O=C(O)/C=C\C(=O)Nc1ccccc1C(=O)NCc1ccccc1,-0.8% (inactive),–
COc1ccc(OC)c(-n2c(=S)[nH]c3cc(C(=O)N4CCC(C(N)=O)CC4)ccc3c2=O)c1,-0.3% (inactive),–
O=C1S/C(=C/c2ccccc2)C(=O)N1CC(O)Cn1c2ccccc2c2ccccc21 (stereo unspecified),-0.1% (inactive),–
O=C(N/N=C/c1ccccc1C(=O)O)c1cc(-c2ccc3c4c(cccc24)CC3)n[nH]1,69.6% (active),–
CCOC(=O)N1CCN(C(=O)C2CCN(S(=O)(=O)c3c(C)cc(C)cc3C)CC2)CC1,-1.7% (inactive),–
CCOC(=O)c1ccccc1N1C(=O)C2Sc3[nH]c(=O)sc3C(/C=C/c3ccccc3)C2C1=O (stereo unspecified),31.6% (inactive),–
Cc1cc(NC(=S)N(Cc2ccc(Cl)cc2)Cc2ccc(C(=O)O)cc2)ccc1Cl,53.2% (inactive),34.6
O=C(O)c1c(Cl)c(Cl)c(Cl)c(Cl)c1C(=O)N1CCOCC1,4.1% (inactive),–

# Source: PubChem BioAssay AID1986 (Sanford-Burnham Center for Chemical Genomics, 2009)
